# High-throughput results from PubChem.
# Sampled rows, rich in hits. Any-hit rate of the full collection: about 2%.
# TLR4-MyD88 BLA: inhibitors of TLR4-MyD88 association in cells, primary screen, cell-based, HeLa CL3-4, BLA complementation, FRET ratio; HeLa CL3-4 TLR4/MyD88 BLA complementation; Toll-like receptor 4 (Homo sapiens) + Myeloid differentiation primary response protein …; 0.18% of 200,000 active; inhibition, % at 8.4 µM; in the data active = inhibition above about 25%;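 also: 0% = vehicle and 100% = reference inhibitor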
# TLR9-MyD88 inh: inhibitors of TLR9-MyD88 association in cells, primary screen, cell-based, CHO, BLA complementation, fluorescence | Toll-like receptor 9 (Homo sapiens) + Myeloid differentiation primary response protein … | CCF4 FRET ratio | inhibition, % at 4.98 µM | 0.21% of 340,000 active | AID 504734, 2011;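 active = inhibition above the mean over all tested compounds plus 3 SD, cut at about 21% in these data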;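 also: 0% = DMSO only wells and 100% = clavulanate BLA inhibitor control wells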
# B2AR ag: beta2AR agonists driving receptor internalization, primary screen, cell-based, FAP fluorogen, flow cytometry. response, % (concentration not given with the values). Beta-2 adrenergic receptor (Homo sapiens), P07550. 0.43% of 340,000 active. Am2.2-beta2AR cells;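 active = response above a set limit, near 3 SD of response in nonfluorescent compounds, cut at about 42% in these data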
# Target sequence (P07550 whole entry, looked up): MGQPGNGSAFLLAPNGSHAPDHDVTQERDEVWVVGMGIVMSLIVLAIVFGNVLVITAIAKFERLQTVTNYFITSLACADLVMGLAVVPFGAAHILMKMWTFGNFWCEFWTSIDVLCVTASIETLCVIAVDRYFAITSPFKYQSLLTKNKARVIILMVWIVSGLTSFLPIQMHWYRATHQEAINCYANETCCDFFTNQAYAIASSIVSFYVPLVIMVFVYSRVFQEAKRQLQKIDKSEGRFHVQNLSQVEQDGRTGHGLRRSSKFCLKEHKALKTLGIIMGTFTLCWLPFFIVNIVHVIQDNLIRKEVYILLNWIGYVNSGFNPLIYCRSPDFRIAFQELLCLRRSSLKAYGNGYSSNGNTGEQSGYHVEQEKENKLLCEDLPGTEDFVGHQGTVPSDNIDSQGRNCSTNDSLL
# ABHD5-PLIN5 inh: ABHD5-PLIN5 interaction inhibitors, primary screen, cell lysate, split luciferase complementation, luminescence. AID 602281, 2012. 0.78% of 360,000 active. Perilipin-5 (Homo sapiens) + 1-acylglycerol-3-phosphate O-acyltransferase ABHD5 (Homo …. inhibition, % at 4 µM. Split G. princeps luciferase complementation, 4 h;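 active = inhibition above the mean inhibition across every tested compound plus 3 SD, cut at about 22% in these data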;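 also: 0% = DMSO only wells and the 100% control is not disclosed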
# NOD2 RIPK2 PPI: NOD2-RIPK2 binding disruptors in cells, primary screen, fluorescence, CHO cells, BLA complementation. Receptor-interacting serine/threonine-protein kinase 2 (Homo sapiens), O43353. CCF4 ratio. inhibition, % at 4.98 µM. 0.38% of 360,000 active. AID 624267, 2012; in the data active = inhibition above about 21%;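 also: 0% = vehicle only and 100% = reference blocker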
# Granule exo inh: LAMP-1 surface exposure blockers, TALL-104 cells – cell-based, flow cytometry, MLPCN library, primary screen | TALL-104 LAMP-1 surface exposure; cells stimulated with thapsigargin and PMA | inhibition, % at 10 µM | 0.66% of 360,000 active | AID 651702, 2012;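 active = inhibition above about 55%, limit read from the data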
# Beta2AR ag CP1: beta2AR agonists via receptor internalization, confirmation, cell-based, FAP fluorogen, flow cytometry, single point, cherry pick 1; shares compounds with B2AR ag; Am2.2-beta2AR cells, FAP surface receptor; stronger effect = lower value; percent response (surface receptor), % at 10 µM; 25% of 1,100 active;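 active = surface receptor percent response at or below 58%, roughly 3 SD from nonfluorescent compounds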
# B2AR FAP counter: flagged in Am2.2 fluorescence counterscreen for beta-2AR agonists; shares compounds with B2AR ag; Am2.2 cells, FAP fluorogen flow cytometry; stronger effect = lower value; calls only at 10 µM; 1,100 tested, under 10 active; AID 588765;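 active = percent response below a set limit in fluorescence channel 1 and below 50% in channel 8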
# TLR9-MyD88 conf: TLR9-MyD88 association inhibitors, retest, confirmation, cell-based, CHO, BLA complementation, fluorescence, triplicate | 51% of 680 active | inhibition, % at 4.98 µM | shares compounds with TLR9-MyD88 inh | CCF4 FRET ratio | AID 540250, 2011;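 active = mean inhibition across three repeats above about 21% taken from the earlier screen, limit read from the data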;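 also: blue over green emission ratio reports constitutive TLR9 MyD88 association via BLA complementation; 0% = DMSO vehicle wells and 100% = clavulanate BLA inhibitor wells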
# BLA nonselective: beta-lactamase reporter inhibitors in CHO cells, artefact control for TLR9-MyD88 binding inhibitor project, cell-based, fluorescence | shares compounds with TLR9-MyD88 inh | CHO-BLA cells, CCF4 FRET ratio, BLA reporter | inhibition, % at 4.98 µM | 7% of 680 active | AID 540251, 2011;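 active = mean inhibition above a 50% cutoff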;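 also: counterscreen of TLR9-MyD88 hits on CMV-driven BLA in CHO-K1 cells; 0% = DMSO alone and 100% = clavulanate blocking BLA; higher means less blue over green ratio so more BLA blockade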
# TLR9 CHO cytotox: CHO cell viability loss – luminescence, single concentration, cytotoxicity control for TLR9-MyD88 binding inhibitor project; shares compounds with TLR9-MyD88 inh; TLR9-MyD88 CHO cells cytotoxicity; inhibition, % at 4.98 µM; 39% of 680 active; AID 588336, 2011; in the data active = inhibition above about 11%
# Exocytosis CP01: inhibitors of lytic granule exocytosis, confirmation, TALL-104 cells, flow cytometry, Cherry Pick01; 11% of 1,500 active; inhibition, % at 10 µM; shares compounds with Granule exo inh; LAMP-1 externalization; stimulated with PMA plus thapsigargin; AID 651954, 2012; in the data active = inhibition above about 60%;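 also: 0% = stimulated vehicle wells and 100% = unstimulated wells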
# * = called active by the depositor; i = inactive; x = no result shown.
SMILES,TLR4-MyD88 BLA,TLR9-MyD88 inh,B2AR ag,ABHD5-PLIN5 inh,NOD2 RIPK2 PPI,Granule exo inh,Beta2AR ag CP1,B2AR FAP counter,Exocytosis CP01,others
Cc1ccc(N2C(=O)NC(NS(=O)(=O)c3ccc(C)cc3)(C(F)(F)F)C2=O)cc1 (configuration not stated),x,21*,7,1,-5,-9,x,x,x,TLR9-MyD88 conf=-2;BLA nonselective=-4;TLR9 CHO cytotox=2
COc1ccc(OCC(O)CNC(=O)/C=C/c2cccc([N+](=O)[O-])c2)cc1 (configuration not stated),6,23*,-1,-2,-1,2,x,x,x,TLR9-MyD88 conf=-3;BLA nonselective=-1;TLR9 CHO cytotox=2
Cc1ccc(N(C)S(=O)(=O)c2cc(-c3cnc(C4CC4)o3)ccc2C)cc1,x,-2,104*,-4,-6,97*,1.5*,i,44,
CC(=N/O)/C(C)=N\NC(=O)c1ccccn1,7,53*,-2,0,6,-2,x,x,x,TLR9-MyD88 conf=4;BLA nonselective=5;TLR9 CHO cytotox=6
CNCc1ccccc1Sc1cc(O)ccc1O,8,3,68*,7,-1,73*,89,i,9,
CC(C)(C)OC(=O)CC1(C#N)c2ccccc2C(Br)=CN1C(=O)c1ccccc1 (configuration not stated),x,-5,-2,-1,3,-16,x,x,x,
Clc1cccc(C2Nc3cccc4cccc(c34)N2)c1Cl,x,0,6,-4,-4,93*,94,i,-2,
Cc1cc(Br)ccc1OCc1nnc(-c2ccccc2)o1,x,x,-4,-4,-8,73*,118,i,-5,
COc1ccc(OC)c(S(=O)(=O)Nc2ccc(O)c3ccccc23)c1,-6,-9,52*,-1,-8,85*,102,i,-12,
O=c1ccsc2ccccc12,x,x,x,-3,-7,-2,x,x,x,
C=C(C)COc1ccc(-c2n[nH]c(C)c2-c2ccc(OC)cc2)c(O)c1,13,7,53*,-16,7,65*,115,i,98*,
CCOc1cc(/C=N\O)cc(Cl)c1OCC,-7,-1,4,-1,-4,-2,x,x,x,
CC(CC(=O)Nc1ccc2c(c1)c(=O)n(C)n2-c1ccc2ccccc2c1)C(F)(F)F (configuration not stated),x,x,x,-1,3,-3,x,x,x,
Cc1ccc(C)c(NC(=O)C(c2ccccc2)N2CCOCC2)c1 (configuration not stated),-2,10,-6,-2,6,0,104,i,x,
Cc1ccccc1-c1cnc(C(O)c2ccc(F)cc2C)[nH]1 (configuration not stated),x,x,x,-2,2,-5,x,x,x,
CN(Cc1ccccc1F)c1nc(-c2cccnc2)nc2ccccc12,x,2,80*,5,4,100*,53*,i,4,
Cc1ccc(CNc2nc(-c3cccnc3)nc3ccccc23)cc1,x,-4,-16,6,2,105*,154,i,-5,
COc1ccc(C(=O)N(CCc2ccccc2)Cc2ccccc2)c(OC)n1,x,-1,2,-6,-6,23,x,x,x,
O=C(Nc1ccc2oc(-c3ccccc3F)nc2c1)c1ccc2c(c1)OCCO2,3,-9,23,-6,-6,85*,88,i,45,
CC(=O)Nc1ccc(-c2ccnc3c2CC(C)(C(=O)NCc2cccc(Cl)c2)O3)cc1 (configuration not stated),x,x,x,6,-4,13,x,x,x,
COc1ccc(CNCCC(c2ccc(OC(C)C)cc2)c2ccccc2OC)cc1 (configuration not stated),x,-1,28,-8,19,25,78,i,x,
O=C(COC(=O)c1ccccc1)c1ccc(Br)cc1,9,5,-5,-1,-7,-9,x,x,x,
O=C(NCc1cccc(F)c1)c1cccc2c1C(=O)c1ccc(N3CCC(Cc4ccccc4)CC3)cc1S2(=O)=O,x,50*,-36,-4,21*,-4,x,x,x,TLR9-MyD88 conf=44*;BLA nonselective=46;TLR9 CHO cytotox=7
CCOc1cc(CNCCc2ccc(S(N)(=O)=O)cc2)ccc1OCc1ccc(Cl)cc1,9,0,50*,28*,15,103*,31*,i,94*,
CC1(C)CC(Cc2cccc(C(F)(F)F)c2)N(C(=O)OC(C)(C)C)C1 (configuration not stated),x,-9,x,0,-4,3,111,i,x,
SMILES,TLR4-MyD88 BLA,TLR9-MyD88 inh,B2AR ag,ABHD5-PLIN5 inh,NOD2 RIPK2 PPI,Granule exo inh,Beta2AR ag CP1,B2AR FAP counter,Exocytosis CP01,others
CCOc1ccc(-c2cc(C(=O)NCCCn3ccnc3)c3cc(Br)ccc3n2)cc1,x,4,50*,12,14,79*,67,i,80*,
Cc1cccc(OCc2nnc(-c3ccc(F)cc3)o2)c1,x,5,7,-11,5,6,97,i,x,
Cc1csc(Nc2nc(N)c(C(=O)Nc3ccccc3)o2)n1,x,-8,-1,-1,-8,2,x,x,x,
COc1ccc(-c2nnc(COc3ccc(Br)cc3C)o2)cc1,x,x,-4,1,0,-4,107,i,x,
CCN(CC)CCCNc1ccc(-c2nnc(-c3ccc(OCC(C)C)cc3)o2)cn1,x,-3,48*,20,-1,62*,102,i,95*,
COc1ccccc1CCNC(=O)C1CCN(c2nnc(C)c3c(C)n(-c4ccc(C)cc4)nc23)CC1,x,2,31,11,5,15,x,x,x,
Fc1ccc(Nc2nc(NCc3ccco3)c3ccccc3n2)cc1,x,5,33,9,-3,86*,60,i,5,
